# Assay: T. brucei methionyl-tRNA synthetase enzyme inhibition – biochemical, radioactivity, round 1, late-stage follow-up (AID 743060)
# Settings: purified enzyme, radiolabel aminoacylation, scintillation, 2 h; at 1 µM; stronger effect = higher value
row,Structure (SMILES),inhibition
1,CC1Cc2ccccc2N1C(=O)Cn1cc(C(=O)C(=O)N2CCOCC2)c2ccccc21 (stereo not given),-6.83%
2,CCOC(=O)N1CCC(Nc2c(Nc3ccc(F)cc3)c(=O)c2=O)CC1,28.4%
3,O=C(NCc1nc2ccccc2[nH]1)C1=C[C@@H](c2ccc(Br)cc2)C[C@@H](OCc2ccc(CO)cc2)O1,62.1%
4,CCO[C@@H]1OC(C(=O)NCc2nc3ccccc3[nH]2)=C[C@H](c2ccc(Br)cc2)[C@H]1CCCO,6.72%
5,CCN(CC)C(=O)C(=O)c1cn(CC(=O)Nc2cccc(OC)c2)c2ccccc12,41.4%
6,CC(=O)c1cn(CC(=O)Nc2cccc(C(F)(F)F)c2)c2ccccc12,20.1%
7,O=C(CC=NOCc1ccc([N+](=O)[O-])cc1)Nc1ccc(Cl)cc1,28.6%
8,O=C(Cn1cc(C(=O)COc2ccccc2)c2ccccc21)Nc1cccc(C(F)(F)F)c1,-5.73%
9,Cc1ccc(CNC(=O)CSc2nnc3c(n2)[nH]c2ccc(C)cc23)cc1,76.3%
10,O=C(Cn1cc(C(=O)c2ccco2)c2ccccc21)Nc1cccc(C(F)(F)F)c1,45.2%
11,O=C(NCCc1nc2ccccc2[nH]1)c1ccc(Cl)cc1,20.1%
12,CN1CC(=O)N2C(c3cccc([N+](=O)[O-])c3)c3[nH]c4ccccc4c3C[C@H]2C1=O (stereo not given in full),57.7%
13,Cc1[nH]c2ccc(Br)cc2c(=O)c1CN1CCCCCC1,19.4%
14,Cc1cc2cc(C(=O)N3CCCC(c4nc5ccccc5[nH]4)C3)ccc2o1 (stereo not given),20.3%
15,O=C(NCc1nc2ccccc2[nH]1)C1=C[C@@H](c2ccc(Br)cc2)C[C@@H](OCCCCO)O1,84.2%
16,O=C(NCCc1nc2ccccc2[nH]1)c1ccc(Cl)c(Cl)c1,74.6%
17,O=C(Cn1cc(C(=O)C(=O)N2CCCC2)c2ccccc21)Nc1ccccc1,-5.78%
18,O=C1[C@@H]2Cc3c([nH]c4ccccc34)C(c3cccc([N+](=O)[O-])c3)N2C(=O)CN1CCCO (stereo not given in full),63.2%

row,Structure (SMILES),inhibition
1,O=C(NCc1nc2ccccc2[nH]1)C1=C[C@@H](c2ccc3c(c2)OCO3)C[C@@H](OCCCCO)O1,50.4%
2,Clc1ccc(OCCSCc2nc3ccccc3[nH]2)cc1,-2.58%
3,COc1ccccc1NC(=O)CSc1nnc2c(n1)[nH]c1ccc(C)cc12,19.1%
4,O=C(NCc1nc2ccccc2[nH]1)C1=C[C@H](c2ccc(Br)cc2)C[C@H](OCc2ccc(CO)cc2)O1,50.3%
5,COc1cccc(NC(=O)CSc2nnc3c(n2)[nH]c2ccc(C)cc23)c1,97.7%
6,O=C(CSC1CC(=O)N(c2cccc(Cl)c2)C1=O)Nc1ccc(Br)cc1 (stereo not given),23.7%
7,Oc1c(Cl)cc(Cl)cc1CNc1nc2ccccc2[nH]1,88.3%
8,COc1ccccc1NC(=O)Cn1cc(C(=O)C(=O)N2CCOCC2)c2ccccc21,-14.4%
9,O=C1CC(NCCc2ccccc2)C(=O)N1c1ccc(Br)cc1 (stereo not given),-6.51%
10,O=C(NCc1nc2ccccc2[nH]1)C1=C[C@@H](c2ccccc2)C[C@@H](OCc2ccc(CO)cc2)O1,44.6%
11,O=C(NNC(=O)c1ccc(-n2cncn2)c([N+](=O)[O-])c1)c1ccc(Cl)cc1,7.36%
12,O=C(CN1CCSC1=NCc1ccccc1)c1ccc(Cl)c(Cl)c1,-1.95%
13,COc1ccc(CCN(C(=O)c2cccc(F)c2)C2CC(=O)N(c3ccc(Br)cc3)C2=O)cc1 (stereo not given),-5.29%
14,CCc1ccc2c(c1)c1nnc(SCC(=O)Nc3ccc4c(c3)OCO4)nc1n2C,-1.63%
15,O=C(Cn1cc(C(=O)C(=O)N2CCOCC2)c2ccccc21)NCc1ccccc1,-0.16%
16,O=C(CSc1nnc2c(n1)[nH]c1ccc(Br)cc12)NCc1ccccc1,79.8%
17,O=C(NCc1nc2ccccc2[nH]1)C1=C[C@H](c2ccc3c(c2)OCO3)C[C@H](OCCCCO)O1,5.68%

# — PubChem BioAssay AID743060 (The Scripps Research Institute Molecular Screening Center, 2013)
